Shown are actives, neighbours in structure and some others; about 2.4% of the full set was active somewhere.
CHO-K1 Ca antag: counter-screen for M1 antagonists: effect in parental CHO-K1 cells. ATP-induced calcium, Fluo-8 fluorescence. inhibition, % at 3 µM. 0.6% of 360,000 active;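 active = inhibition above a per-plate cutoff, the plate's mean sample inhibition plus 3 SD, cut at about 24% in these data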;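 also: 0% = DMSO plus EC80 ATP and 100% = DMSO alone without ATP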
M1 PAM parental: counter-screen for M1 PAMs: effect in parental CHO-K1 cells. ATP EC20, Fluo-8 calcium fluorescence; 0% at ATP EC20, 100% at ATP max. activation, % at 3 µM. 0.02% of 360,000 active. AID 602247;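 active = activation above the run cutoff, the mean activation of all test compounds plus 3 SD, cut at about 40% in these data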;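 also: peak over basal fluorescence ratio in a 140 s read after ATP addition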
CHRM1 antagonist: blocks human M1 muscarinic receptor; P11229; CHO-K1 hM1, Fluo-8 calcium fluorescence, ACh EC80 antagonist; inhibition, % at 3 µM; 1.3% of 360,000 active;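 active = percent inhibition above its own plate's cutoff, namely the mean of that plate's compound wells plus 3 SD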;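 also: peak over basal fluorescence ratio during 140 s after agonist addition; 0% = ACh EC80 plus DMSO and 100% = DMSO alone without agonist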
Target sequence (P11229 whole entry, looked up): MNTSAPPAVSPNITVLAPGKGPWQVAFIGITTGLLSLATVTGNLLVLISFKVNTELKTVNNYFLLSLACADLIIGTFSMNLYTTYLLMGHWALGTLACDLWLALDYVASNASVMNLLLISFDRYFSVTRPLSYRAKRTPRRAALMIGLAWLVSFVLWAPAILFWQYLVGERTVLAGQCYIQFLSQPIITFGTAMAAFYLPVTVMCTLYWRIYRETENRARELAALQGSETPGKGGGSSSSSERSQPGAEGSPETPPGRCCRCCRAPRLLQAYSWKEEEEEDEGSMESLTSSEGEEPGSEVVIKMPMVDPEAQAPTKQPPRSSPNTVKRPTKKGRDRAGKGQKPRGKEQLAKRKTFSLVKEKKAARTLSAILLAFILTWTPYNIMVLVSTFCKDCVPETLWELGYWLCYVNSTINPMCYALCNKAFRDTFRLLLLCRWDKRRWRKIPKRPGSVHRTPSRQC
CHO-K1 Ca ag: counter-screen for M1 agonists: effect in parental CHO-K1 cells; Fluo-8 calcium fluorescence; scaled to maximal ATP response, vehicle zero; activation, % at 3 µM; 0.48% of 360,000 active; in the data active = activation above about 15%;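 also: untransfected CHO-K1 host cells lacking M1 receptor as counterscreen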
CHRM1 agonist: activates human CHRM1 receptor; P11229; CHO-K1 hM1, Fluo-8 calcium fluorescence, agonist mode; 0% DMSO, 100% acetylcholine EC100; activation, % at 3 µM; 0.33% of 360,000 active; AID 588814;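 active = activation above the run's mean compound activation plus 3 SD, cut at about 16% in these data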;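 also: peak over basal fluorescence ratio within a 140 s kinetic read after compound addition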
CHRM1 PAM: potentiates human M1 receptor response to acetylcholine; activation, % at 3 µM; 0.088% of 360,000 active; CHO-K1 hM1, Fluo-8 calcium fluorescence, ACh EC20; 0% = ACh EC20, 100% = maximal ACh; P11229; in the data active = activation above about 19%, passing the limit was not always enough
An asterisk follows results filed as active; / = not tested or not shown.

SMILES	CHO-K1 Ca antag	M1 PAM parental	CHRM1 antagonist	CHO-K1 Ca ag	CHRM1 agonist	CHRM1 PAM
COc1cccc(-c2nc(CS(=O)(=O)CC(=O)NCCCc3ccccc3)c(C)o2)c1	-12	20	40*	0	-3	-21
Cc1ccsc1C1C(C#N)=C(N)N(N(C)C)C2=C1C(=O)CCC2 (stereo not drawn)	-9	9	39*	1	-5	-1
COc1cc(-c2nc3ccccn3c2/N=C/c2ccccc2)ccc1O	-19	12	-7	0	27*	-6
c1ccc(CN2CCN(C(c3ccccc3)c3nnnn3Cc3ccccc3)CC2)cc1 (stereo not drawn)	-8	18	-19	0	-8	-3
O=c1[nH]c2cc(Cl)c(Cl)cc2o1	-5	5	-15	4	5	7
CC1(C(=O)Nc2ccc(Cl)c(Cl)c2)CCN1Cc1ccccc1OC(F)F (stereo not drawn)	-7	13	-13	0	-6	0
CC1Cc2ccccc2N1C(=O)CN1CCCCC1 (stereo not drawn)	-5	19	-8	4	-8	3
COc1cccc(-c2cc3nc(NCc4ccccc4F)n(C)c(=O)c3s2)c1	3	-6	-8	0	-2	0
CC(C)c1nc2oc3c(N(C)CCO)ncnc3c2c2c1CCC2	-3	8	-3	1	-6	5
Cc1nc(C(=O)NCc2ccccc2)sc1C1(C)CC(c2ccccc2)=NO1 (stereo not drawn)	-12	16	-11	7	17*	5
CCOc1ccc(NC(=O)CN(C)C(=O)CCN2C(=O)C3CC=CCC3C2=O)cc1OCC (stereo not drawn)	-10	-1	-3	1	-3	4
CCc1nc2c(OCc3c(C)noc3C)cccn2c1N(C=O)Cc1ccc(OC)cc1	-10	41*	-14	-1	-4	6
CCC(C#CCN1CCOCC1)(CC)OCCC#N	-18	16	-9	0	-3	8
ClCc1nc2ccccc2c2ccccc12	-14	-10	5	0	-5	1
CCOCCCn1cc(C(=O)c2cc(Br)ccc2O)cc(C#N)c1=O	-5	11	-4	3	-4	12
COc1cc(NC(=O)COc2cc(O)c3c(c2)OC(C)(C)CC3=O)cc(OC)c1OC	37*	-18	52*	18*	4	-29
O=c1ccc2c(ccc3ncccc32)o1	3	1	-8	0	-3	8
CC(C(=O)Nc1ccc(S(=O)(=O)N2CCCC2)cc1)N1CCCC(C(N)=O)C1 (stereo not drawn)	7	-30	38*	0	-7	-17
COc1ccc(CN(C)C(=O)c2cccc(NS(=O)(=O)c3ccccc3)c2)c(OC)c1	1	-9	10	4	-1	-3
O=C(Nc1cccc(S(=O)(=O)N2CCCC2)c1)[C@@H]1O[C@H](CO)[C@@H](O)[C@H]1O	-13	30	-11	0	-4	11
O=C1NC[C@H](CCCCN2CCN(CC3CCCCC3)C(=O)C2=O)N(CCc2ccccc2)C1=O	-4	1	/	0	/	/
CC(C)CCN1CCN(Cc2cc3ccccc3[nH]2)CC1CCO (stereo not drawn)	12	11	-3	16*	1	12
CCn1c(=O)c2sccc2n(Cc2cccc(C)c2)c1=O	4	-2	-27	0	1	23
COc1ccc(Nc2c3ccccc3nc3ccccc23)cc1	9	13	-9	16*	-8	2
CC(C)(C)[C@@H]1COC(=O)[C@H](Cc2ccc(F)cc2)CC/C=C\C[C@@H](CC(=O)NCCO)C(=O)N1	7	14	-11	1	-2	8
SMILES	CHO-K1 Ca antag	M1 PAM parental	CHRM1 antagonist	CHO-K1 Ca ag	CHRM1 agonist	CHRM1 PAM
O=C1[C@@H](Oc2ccccc2)[C@@H](c2cnc3ccccc3c2)N1c1ccccc1	-15	0	30*	1	-10	-20
O=C1CCCC2=C1C(c1ccc(Cl)cc1)N1C(=O)CCSC1=N2 (stereo not drawn)	15	-4	14	0	-3	-1
OCC[C@@H]1C[C@@H](O)[C@H](O)[C@]2(CCCCO2)O1	-12	11	5	0	-4	2
CCc1nc2sccc2c(=O)[nH]1	-8	17	-3	1	-4	5
CCOC(=O)C1CN(S(C)(=O)=O)c2cc(CC(=O)OC)ccc2O1 (stereo not drawn)	8	1	16	3	-8	-11
c1ccc(COc2ccc(OCCCCN3CCCC3)cc2)cc1	-8	25	35*	7	-4	-21
Cc1cc(C)c(NC(=O)C2CC(=O)N(C3CCCC3)C2)c(C)c1 (stereo not drawn)	-8	-18	-7	0	-5	6
C/C(=N\NC(N)=S)c1ccc(-n2ccnc2)cc1	-9	7	0	1	-2	29*
Cc1cccc2cc(-c3nc4c(C)cccn4c3NCc3ccco3)c(=O)[nH]c12	-3	13	28*	3	2	-15
CCN1CCC2(CC1)N=C(c1ccc(F)cc1)C(=S)N2	-8	11	39*	4	-8	-22
COC(=O)CNC(=O)c1ccccc1C	26*	-7	10	0	-2	-5
O=C(CCNC(=O)c1ccccc1Cl)Nc1nc(-c2ccccc2Cl)cs1	-4	6	0	3	-3	3
O=C(CSc1nnc(SCc2ccccc2)s1)N/N=C/C=C\c1ccco1	9	17	-5	16*	-6	11
O=S(=O)(c1ccc(Cl)c(S(=O)(=O)N2CCCC2)c1)N1CCCC1	-13	8	38*	2	-5	-2
CCOc1ccc(S(=O)(=O)N2CCCCC2)cc1NC(=O)CN1C(=O)NC(CC)(c2ccccc2)C1=O (stereo not drawn)	9	-5	-11	4	-2	6
C=CCc1ccc(OCCCCCN2CCOCC2)c(OC)c1	-12	12	46*	1	-5	-21
COc1ccc(C(C(=O)NC2CCCC2)N(C(=O)c2ccoc2C)c2ccccc2)cc1 (stereo not drawn)	-7	1	-10	2	-8	-2
CC(C)N1CCc2c(sc(NC(=S)NC(=O)c3ccccc3)c2C#N)C1	-5	17	-12	3	-8	9
O=C(Nc1ccncc1)c1ccc2c(c1)C(=O)N(C1CCCCC1)C2=O	17	12	35*	9	6	-15
